From PubChem BioAssay
Shiga inhibitor: Shiga toxin inhibition; Vero cells, Shiga toxin protein synthesis inhibition reporter; inhibition, % at 38.7 µM; hit rate 9.2% among 290,000; in the data active = inhibition mostly above about 28%, no sharp cut-off; inactive = mostly below about 43%; note: 0% is about no effect
CHX counter: affects cycloheximide protein synthesis inhibition readout, counter-screen | cell reporter, cycloheximide protein synthesis inhibition counterscreen | max response, % | hit rate 12% among 300,000; in the data active = max response mostly above about 13%, no sharp cut-off; inactive = mostly below about 14%; note: read at 38.3 µM for the half of the compounds with a filed dose; 0% is about no effect
NS1 function inh: blocks influenza NS1 protein function. Potency, µM (highest dose often 46.1 µM), without a hit: top-dose activity, positive = more growth. hit rate 0.4% among 270,000. AID 2326; calls by dose curve; note: potency is the fitted concentration of half-maximal effect; actives are rising curves; nearly all actives have a fitted effect of over 50% in size
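A cell-based growth assay was used: compounds that relieve NS1-induced slow growth of budding yeast raise OD600. Assay medium was yeast nitrogen base with ammonium sulphate and -URA supplement, pH 6.0, with 2% galactose.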
Giardia FBPA inh: blocks Giardia fructose-bisphosphate aldolase activity; purified Giardia FBPA; Potency, µM (titrated, usually from 59.6 µM), without a hit: top-dose activity, negative = inhibition, most hits filed as inhibitors; hit rate 0.71% among 290,000; note: potency is the fitted concentration of half-maximal effect; % is set by controls: 0 for no effect and ±100 for the full control effect; nearly all actives have a fitted effect of over 55% in size
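40 nM FBPA preincubated 10 min at RT with compound (up to 57.5 uM final), then substrate plus GAPDH/TPI/NAD/arsenate coupling and diaphorase/resazurin added. Fluorescence read after 20 min at RT, 525/598 nm.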
LmPK inh: inhibitors of Leishmania mexicana pyruvate kinase | purified LmPK, Kinase-Glo ATP luminescence, 1 h | Q27686 | hit rate 0.37% among 290,000 | AID 1721 | Potency, µM (highest dose often 57.5 µM), inactives show at the highest dose activity change, negative = inhibition, actives largely listed as inhibitors; note: potency is the fitted concentration of half-maximal effect; % is set by controls: 0 for no effect and ±100 for the full control effect
Target sequence (Q27686 whole entry, looked up): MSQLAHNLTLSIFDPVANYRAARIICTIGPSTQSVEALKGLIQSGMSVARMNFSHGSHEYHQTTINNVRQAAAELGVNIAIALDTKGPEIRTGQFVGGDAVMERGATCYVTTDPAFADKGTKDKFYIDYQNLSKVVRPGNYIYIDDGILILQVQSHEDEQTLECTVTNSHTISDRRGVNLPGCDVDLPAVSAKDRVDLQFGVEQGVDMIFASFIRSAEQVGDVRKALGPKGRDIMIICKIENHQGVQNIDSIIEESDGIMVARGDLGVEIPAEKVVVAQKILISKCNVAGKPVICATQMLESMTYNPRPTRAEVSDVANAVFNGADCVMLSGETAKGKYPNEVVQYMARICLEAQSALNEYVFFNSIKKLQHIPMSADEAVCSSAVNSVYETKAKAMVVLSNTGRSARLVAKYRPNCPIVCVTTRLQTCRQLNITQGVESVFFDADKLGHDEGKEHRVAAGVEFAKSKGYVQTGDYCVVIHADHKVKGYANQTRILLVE
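Pyruvate kinase activity monitored as ATP production (luciferase luminescence). Conditions: 0.1 nM enzyme, 0.5 mM PEP, 0.1 mM ADP, 1 h, RT; normalized against uninhibited and no-enzyme wells.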
The depositor's hits bear a star; i = inactive; u = inconclusive; x = not tested or not shown; + = active, no number. The list is not random: actives were taken first. Their share in the collection is about 14%. Unless noted, calls come from the whole dose curve; as a rule, active = well fitted curve in the direction sought with a large enough effect; inconclusive = small, poorly fitted or top-dose-only effect, or another doubt; inactive = no such curve, though single readings can be large; an effect the other way counts as inactive or inconclusive.

SMILES	Shiga inhibitor	CHX counter	NS1 function inh	Giardia FBPA inh	LmPK inh
O=C(Cn1cnc2c(cnn2-c2ccccc2)c1=O)OCc1ccccc1	76*	30*	4%	4%	8%
CC[C@H](C)[C@@H](NC(=O)O[C@H]1C(=O)c2ccc(OC)cc2O[C@@H]1c1ccc2c(c1)OCO2)C(=O)OC	x	x	x	1%	x
Cc1nnc(N/N=C/C(C)c2ccccc2)[nH]c1=O (stereo not given)	15	-2	8%	u	0%
Cc1ccc(CNC(=O)C(=O)NCC2OCCN2S(=O)(=O)c2ccc(Br)cc2)cc1 (stereo not given)	-27	0	9%	x	-6%
Cc1ccc(CSCc2ccc(C(=O)O)o2)cc1	-6	-5	3%	20%	2%
CCOC(=O)N1CCN(Cc2nc3cc([N+](=O)[O-])ccc3n2C)CC1	-12	3	1%	2%	7%
Cc1ccc(-c2cc(N)n(-c3ccccc3)n2)cc1	80*	66*	u	0%	-26%
CCC(=O)Nc1ccc(NC(=O)c2cc3ccccc3o2)cc1	83*	70*	-62%	-4%	-10%
O=C1NN=C(c2ccccc2)CC1c1c[nH]c2ccccc12 (stereo not given)	52	24*	x	3%	5%
Fc1ccc(-c2cn3cc(C(F)(F)F)cc(Cl)c3n2)cc1	103*	28*	8%	-15%	-14%
CC1=C/C(=N\NC(=O)c2cccs2)CC(C)(C)C1	18	4	x	-28%	10%
COc1ccc(NC(=O)N2CCCC3(CCN(C(=O)c4cc(C(F)(F)F)cc(C(F)(F)F)c4)CC3)C2)cc1	x	x	x	-2%	x
CCc1cccc(NC(=O)c2sc3nc4n(c(=O)c3c2C)CCC4)c1	73*	28*	-5%	x	2%
CC(C)c1ccc(CNc2ncccn2)cc1	42*	39*	-4%	u	1%
CCS(=O)(=O)c1ccc(O)c(NC(=O)CCCC(=O)O)c1	7	-1	-1%	-1%	-1%
Cn1c(-c2ccc3nc(N)sc3c2)nc2cc(N)ccc21	6	21*	2%	3%	5%
COC(=O)C1C(=O)c2c([nH]c(C(=O)OCC3CCCO3)c2C)CC1C (stereo not given)	58*	23*	1%	-9%	3%
COc1ccc(C2=NN(c3ccc(C(=O)O)cc3)C(c3ccc(OC)c(OC)c3)C2)cc1 (stereo not given)	53*	39*	19%	x	3%
CCOc1nc(NC(=O)NS(=O)(=O)c2cccc(Cl)c2)nc(-c2ccccc2)n1	0	-1	13%	1%	-7%
COC(=O)C(NS(N)(=O)=O)C(C)C (stereo not given)	-17	-7	x	4%	x
CC(=O)Nc1ccc(N/C=C/C(=O)C(C)(C)C)cc1	39*	18*	-3%	u	-5%
CCC(=O)Nc1sc2c(c1C#N)CC(C)(C)NC2(C)C	-9	-4	-25%	-1%	-8%
COc1ccc(CN(C)CC(=O)Nc2ccccc2-c2ccccc2)c(OC)c1	-2	11	x	-3%	-4%
C=CCSc1nnc2c(n1)OC(c1c(C)[nH]n(-c3ccccc3)c1=O)Nc1ccccc1-2 (stereo not given)	32	1	-9%	-10%	4%
CC(C)=CCOc1ccc2ccc(=O)oc2c1	35*	21*	-6%	5%	-2%
SMILES	Shiga inhibitor	CHX counter	NS1 function inh	Giardia FBPA inh	LmPK inh
O=C(c1ccccc1)c1cc2c(cc1[N+](=O)[O-])OCCO2	16	12*	-1%	-2%	2%
Cc1ccc(NC(=[OH+])c2cc3ccccc3cc2O)c(C)c1.Cc1ccc(NC(=[OH+])c2cc3ccccc3cc2O)c(C)c1.[Ni]	x	x	0%	x	x
C=CCN(c1ccc(C(=O)Nc2ccc(C)c(C)c2)cc1)S(C)(=O)=O	36	19*	-17%	-2%	0%
CCCCC(=O)Nc1ccc(NC(=O)c2ccco2)cn1	67	20*	-5%	0%	-3%
COc1ccc(CNC(C)C23CC4CC(CC(C4)C2)C3)c(OC)c1OC (stereo not given)	-3	-4	-5%	2%	1%
COc1cc(SC)ccc1C(=O)Nc1ccc2c(c1)OCCO2	64	34*	-124%	-12%	-21%
CCN(CC(=O)Nc1ccc2c(c1)OCCO2)C(=O)c1cccc(OCC(C)C)c1	32	16*	-13%	x	-10%
O=C(N/N=C/c1ccc(Cl)cc1)Nc1ccccc1	50*	39*	-12%	x	1%
COC(=O)[C@@H](NC(=O)O[C@@H]1C(=O)c2cc(OC)ccc2O[C@H]1c1ccc(OC)c(Br)c1)C(C)C	x	x	x	-1%	x
COc1ccc(C(=S)Nc2ccc(C)cc2)cc1	79*	51*	-3%	-1%	3%
COc1ccc(N(C)S(=O)(=O)c2ccc3c(c2)NC(=O)CC(=O)N3)c(OC)c1	8	-5	2%	x	-13%
CC(=O)c1cnc2nc(SCc3ccccc3C)nn2c1C	21	18*	-18%	10%	-1%
COc1ccccc1Oc1cc(-n2nc(C)cc2C)ncn1	0	-2	-11%	3%	-1%
CCCn1c(CCC(=O)O)nc2cc(S(=O)(=O)N(CC)CC)ccc21	-10	3	10%	0%	-1%
COc1ccc(-c2cc(C(=O)Nc3ccc4c(c3)OCO4)no2)cc1	20	7	-8%	15%	-4%
O=C(NCc1ccccn1)c1ccc(NS(=O)(=O)c2ccccc2)cc1	-2	-3	25%	7%	4%
CC(=O)N1CCN(c2ccc(NC(=O)c3ccc(C(C)(C)C)cc3)cc2)CC1	45*	32*	8%	-2%	1%
CN(C)S(=O)(=O)c1cccc(-c2nnc(SCc3ccc4c(c3)OCCO4)o2)c1	86	33*	u	12%	-2%
CC(C)(C)c1ccc(C(=O)N/C(=C\c2ccco2)C(=O)Nc2ccccc2C(=O)O)cc1	60*	31*	u	-19%	9%
CC(=O)OC(C)(C)C1Cc2cc3ccc(=O)oc3cc2O1 (stereo not given)	45*	23	-1%	15%	-1%
Cc1cc(O)c(C(C)C)cc1N=Cc1ccccc1O	-11	-3	-3%	3.5µM*	3%
Nc1cccc(C(=O)OCC(=O)Nc2cccc3c2C(=O)c2ccccc2C3=O)c1	-1	-2	u	0%	-3%
Cc1cc(=O)n2[nH]c(=O)c(N=Nc3ccccc3)c2[nH]1	-10	-4	4%	-24%	-20%
Cc1ccc(-n2c(N)c(-c3nc4ccccc4n3C)sc2=S)cc1	18	11*	-94%	3%	-2%
O=C(NCc1ccccn1)Nc1ccc(Br)cc1Cl	136*	63*	-16%	x	2%
SMILES	Shiga inhibitor	CHX counter	NS1 function inh	Giardia FBPA inh	LmPK inh
CC(C)CN1C(=O)c2ccc(NC(=O)c3ccccc3F)cc2C1=O	21	8	-4%	-2%	-3%
Cc1ccc(C(=O)NCC(=O)NC2CCCCCC2)cc1	26*	+	1%	2%	-5%
CCC(SC1=Nc2ccccc2C2=NC(CC(C)C)C(=O)N12)C(=O)Nc1ccc2c(c1)OCO2 (stereo not given)	40*	23*	11%	u	-15%
CCS(=O)(=O)CCSc1nc2c(cc1C#N)CCCC2	18	12*	-43%	9%	3%
S=c1nc(-c2ccccc2)c(-c2ccccc2)n[nH]1	-13	-5	-2%	2%	5%
O=c1c(-c2ccc(Cl)cc2)coc2c(CN3CCOCC3)c(O)ccc12	23	17	u	2%	-3%
OCCN1CCN(C(=S)c2ccc(Cl)c(Cl)c2)CC1	3	2	2%	13µM*	1%
COc1ccc(C(=O)NC(=S)Nc2ccc(S(N)(=O)=O)cc2)cc1	35	18*	-5%	u	3%
